# According to PubChem BioAssay (EPA / NIEHS):
# Inconclusive results are not listed. Active and inactive are the calls of the source. How the source made its calls: active means hit-call score of the fitted dose curve at least 0.9, where 1 is the maximum; inconclusive means response in the unintended direction; inactive means score below 0.9.
# Experiment: Tanguay_ZF_120hpf_PFIN_legacy: (Legacy) Oregon State University Tanguay Lab 120 Hour Post-fertilization zebrafish Assay for Pectoral Fin Malformation (AID 2283648);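 further: each larva judged yes or no for fin defect by brightfield with dead larvae skipped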
# Method: Tanguay_ZF_120hpf_legacy is a whole embryo, multiplexed endpoint assay using zebrafish larvae exposed for 120 hours post fertilization on a 96-well plate.Tanguay_ZF_120hpf_PFIN_legacy is one of one assay component(s) measured or calculated from the Tanguay_ZF_120hpf_legacy assay. It is designed to make measurements of zebrafish development as detected with brightfield microscopy of developing zebrafish embryos.Data from the assay component Tanguay_ZF_120hpf_PFIN_legacy was analyzed into 1 assay endpoints. This assay endpoint, Tanguay_ZF_120hpf_PFIN_legacy, was analyzed in the positive analysis fitting direction relative to DMSO as the negative control and baseline of activity. Using a type of morphology reporter, gain-of-signal activity can be used to understand changes in developmentals as they relate to the whole embryo. To generalize the intended target to other relatable targets, this assay endpoint is annotated to the zebrafish development intended target family, where the subfamily is pectoral fin morphogenesis.
# Zebrafish husbandry: Tropical 5D wild-type adult zebrafish were housed in at an approximate density of 1000 per 100 gallon tank at the Sinnhuber Aquatic Research Laboratory, Oregon State University, Corvallis, OR. Each tank was kept at standard laboratory conditions of 28C on a 14-h light/10-h dark photoperiod in fish water consisting of reverse osmosis water supplemented with a commercially available salt (Instant Ocean). Spawning funnels were placed into the tanks the night prior, and embryos were collected and staged. To increase bioavailability, the chorion was enzymatically removed using pronase (63.6mg/ml, >/= 3.5U/mg, Sigma-Aldrich: P5147) at 4 hours post fertilization (hpf) using a custom automated dechorionator.Chemical exposures: Six hpf dechorionated embryos were placed 1 embryo per well in a 96-well plate prefilled with 90 ul of EM using automated embryo placement systems (AEPS). Ten microliters of each row of dilution plate 2 was added to 2 exposure plates. The final DMSO concentration used was 0.64% (vol/vol). Thirty-two embryos were also exposed to 5uM trimethyltin chloride (positive control). Plates were sealed to prevent evaporation and foil covered to reduce light exposure and kept in a 28C incubator. Embryos were statically exposed until 120 hpf. At 24 hpf, embryos were assessed for photomotor response using a custom photomotor response analysis tool (PRAT) and for developmental toxicity endpoints (MO24: mortality at 24 hpf, DP: developmental progression, SM: spontaneous movement, and NC: notochord distortion). At 120 hpf, locomotor activity was measured using Viewpoint Zebralab and assessed for 18 endpoints. Zebrafish acquisition and analysis program (ZAAP), a custom program designed to inventory, acquire, and manage zebrafish data, was used to collect developmental endpoints as either present or absent (i.e., binary responses were recorded). If mortality occurred for an embryo (at either 24 or 120 hpf), the non-mortality endpoints were not measured.
Structure (SMILES),outcome,AC50
OCCO,inactive,–
OC12N=C(c3ccccc3)SC1Cc1cc(Cl)ccc12 (stereo not given),inactive,–
C[C@]12CC[C@@H]3c4ccc(O)cc4CC[C@H]3[C@@H]1CCC2=O,inactive,–
O=C(O)Cn1c(=O)n(Cc2ccc(Br)cc2F)c(=O)c2ccc(Cl)cc21,inactive,–
COc1ccc2cc(S(=O)(=O)N[C@H](CC(=O)N[C@H](Cc3ccc(CN4[C@H](C)CCC[C@@H]4C)cc3)C(=O)N(C)C(C)C)c3ccc4c(c3)OCO4)ccc2c1,inactive,–
Clc1ccccc1C(c1ccccc1)(c1ccccc1)n1ccnc1,inactive,–
O=C1O[C@H]([C@@H](O)CO)C(O)=C1O,inactive,–
CCCCCCCCCCCO,inactive,–
O=C1c2ccccc2C(=O)N1CCc1noc(-c2ccc(CN3CCCCCC3)s2)n1,inactive,–
O=C(O)Cc1cc(I)c(Oc2ccc(O)c(I)c2)c(I)c1,inactive,–
CO[C@H]1/C=C/O[C@@]2(C)Oc3c(C)c(O)c4c(O)c(c(/C=N/N5CCN(C)CC5)c(O)c4c3C2=O)NC(=O)/C(C)=C\C=C\[C@H](C)[C@H](O)[C@@H](C)[C@@H](O)[C@@H](C)[C@H](OC(C)=O)[C@@H]1C,inactive,–
c1ccc(C[n+]2cccc3ccccc32)cc1,inactive,–
CCCCOC(=O)CC(CC(=O)OCCCC)(OC(C)=O)C(=O)OCCCC,inactive,–
CCCCCCCCCCCC[N+](C)(C)C,inactive,–
Cc1occc1C(=O)Nc1ccc(C(=O)N2CCC(F)(F)/C(=C\C(=O)N3CCC(N4CCCCC4)CC3)c3ccccc32)cc1,inactive,–
CN(C)c1ccc(C(=C2C=CC(=[N+](C)C)C=C2)c2ccc(N(C)C)cc2)cc1,inactive,–
Cc1ccc(C(C)C)cc1,inactive,–
CCCOC(=O)c1cc(O)c(O)c(O)c1,inactive,–
c1ccc2n[nH]nc2c1,inactive,–
CCCCCc1ccc(N)cc1,inactive,–

Structure (SMILES),outcome,AC50
CCCCCCCCOc1ccc(C(=O)c2ccccc2)c(O)c1,inactive,–
CC(O)CC(C)(C)O (stereo not given),inactive,–
NC(=O)c1nc(-c2cccc(-c3cc(F)ccc3OCC(F)(F)C(F)(F)F)c2)n[nH]1,–,24.8 µM (active)
CC(C)(O)c1ccc(CNC(=O)c2cccnc2Oc2ccc3nonc3c2)cc1,inactive,–
CCN(Cc1cccc(S(=O)(=O)O)c1)c1ccc(C(=C2C=CC(=[N+](CC)Cc3cccc(S(=O)(=O)O)c3)C=C2)c2ccccc2S(=O)(=O)[O-])cc1,inactive,–
CC[C@@H]1C[C@H](N(Cc2cc(C(F)(F)F)cc(C(F)(F)F)c2)C(C)=O)c2cc(C(F)(F)F)ccc2N1C(=O)OC(C)C,inactive,–
O=c1c(-c2ccc(O)cc2)coc2cc(O)cc(O)c12,inactive,–
CN(C)C(=O)C1(N2CCCCC2)CCN(CC[C@@]2(c3ccc(Cl)c(Cl)c3)CN(C(=O)c3ccccc3)CCO2)CC1,inactive,–
CC(C)(C)c1csc(-c2cc3cc(OCc4ccccc4CC(=O)O)ccc3o2)n1,inactive,–
CCCCCCCCCCCCO,inactive,–
c1ccc2ccccc2c1,inactive,–
O=C(Nc1ccc(Cl)cc1)Nc1ccc(Cl)c(Cl)c1,inactive,–
O=CCCCC=O,inactive,–
Oc1ccc2ccccc2c1,inactive,–
CN1C(=O)N(c2ccccc2Br)Cc2cnc(Nc3ccc4c(c3)OCC(CO)O4)nc21 (stereo not given),inactive,–
CCCCCCCCN(C)CCCCCCCC,inactive,–
O=C1CCC(C2CCCCC2)CC1,inactive,–
O=C(O)c1ccccc1C(=O)OCc1ccccc1,inactive,–
CCCCCCCCOC(=O)c1cc(O)c(O)c(O)c1,inactive,–
CCCCOC(=O)c1ccc(O)cc1,–,46.5 µM (active)
